# Data from the supplement of paper PMC11417369.
# In all, about 25,000 sequences were measured (“ln(normalized median fluorescence intensity)”: median about 7.1, highest 2% from about 10 on). The full list was thinned out, with the highest values kept by preference.
# System: PfSIP2 AP2 domain 1 (GST-tagged)
# Experiment: gcPBM binding intensity (ln(normalized median fluorescence intensity)); higher = stronger DNA binding
# Outline: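 An Agilent 4 × 180k array of primer-extended double-stranded 36-bp intergenic genomic probes, with negative controls, was incubated for 1 h with GST-tagged P. falciparum DNA-binding domains expressed in E. coli. Alexa488 anti-GST antibody detected bound protein, scanned at 488 nm. Binding intensity is the highest Masliner-normalised natural-log median intensity across replicate spots of either probe orientation.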
row,Sequence,gcPBM binding intensity (ln)
1,ATATATATAATAAACACACACATATACATAGATGTA [CACACA_site5841],7.49
2,AATGTACCCACACCCACACACAAACAAATATATATA [CACACA_site2751],7.47
3,CATTTTTTGCTTTCAACACACATACAATATATATAA [CACACA_site6127],7.26
4,TATCCCCTTGTCCATATTAATTGTGACATCATATAT [XGTACX_negctrl_site9],7.09
5,TTTAGTTTTTATATAGCACACATATTGTGATTATGT [CACACA_site8316],6.96
6,TTAATAATTAATTATAGTACACATTTATATTAATAA [XGTACX_site190],7.03
7,GAAAGAAGCATAAATGTACACACATATTTATATATT [CACACA_site8368],7.04
8,AAATGTAATAATAAATGTACAAACATATATATGTAT [XGTACX_site8718],6.94
9,ATATATATATATAGTGCACACATATAAAATATATAT [CACACA_site8884],10.1
10,TGATTATTATAATTTAGTACATAATATTTTATATAA [XGTACX_site6125],7.07
11,TGTGCACGTTCTGTGACACACATTTAAATGTGCTTA [CACACA_site176],10.7
12,AATTAATTAAATTAATGTACACATATATTTGTATTC [XGTACX_site2341],7.14
13,AAAATAAATAAATATACACACCATATATATATTTTT [CACACA_site5573],6.88
14,ATGTTAATTAATGAGGTGCATTGAATATTTCAATAA,10.6
15,AATGACTACATAATAGTGCAATATTAAAGAAAATTA,8.55
16,TAAATTATAATATGCACACAAAATGTTATATTAAAA [CACACA_site376],7.01
17,GTTATAAATGCATATACACACATACGTACATACATA [CACACA_site7655],7.4
18,ATTGTGGCAATATATTGTACATGTAATATAAATATA [XGTACX_site5415],7.06
19,CAAAAGGATAGGCACACACACACACCCATATATATA [CACACA_site2199],7.55
20,AATAAAAATAATATAGTGCATAATATAAGGAAAAAA,9.36
21,TTTTTTTTTAATAAAATTATAATAAATATGAAATTA [XGTACX_negctrl_site369],6.67
22,ATATATATATATGTATGTATATATATATGTTTGATT [XGTACX_negctrl_site62],9.56
23,ATATATATTATATGCACACTAATAAGACTATTTAAA [CACACA_site3554],9.68

row,Sequence,gcPBM binding intensity (ln)
1,TTTTTTTTTATAAGGTGTACGTAAAATGTGTAGGTC [XGTACX_site3585],8.36
2,ATTTTATTTTATTAAGTGCAAAAAAAAAAAAAGAAA,8.24
3,AAAAAAAAATATATATATATATATATATAATAAAAA [CACACA_negctrl_site639],7.48
4,AATAGGTGCCTTTTTTCACACACATGTCAACTAAAT [CACACA_site8846],9.34
5,CCGTATATTTTATATAGTACTCATCATATATTTTTA [XGTACX_site5560],6.96
6,AAAAAAAAAAAAAAAGTGCATTAATAAATTTTAATA,9.57
7,AATATACATAACAAGGTGCAAAAAATATTGTTCATA [GTGCAC_site9499],10.9
8,CATTATAAAAAATAAAAAAGAAATAATTGTATATGC [CACACA_negctrl_site478],7
9,ATATATATATATAAAGTGCAAAAATGAAAGTAAGAC [GTGCAC_site9850],9.25
10,TATACAGATAAATACACACACACATATATATATATA [CACACA_site4845],9.39
11,ATATGAAGTTATATAGTGCACATGTACAACCAAATC [GTGCAC_site9974],10.4
12,TATATATATATATAGGTGCAATATTGAAAAAATATC [GTGCAC_site9535],9.82
13,TATATTATAGGTTGTGTACACATATTATATAGTACT [CACACA_site4583],7.16
14,ATATACACCTGAGAGGTGCATATATATAAAATTTAC,11.2
15,ACATATATATATTTATATATATATATATATATGTGA [CACACA_negctrl_site613],7.44
16,TGTAGTCTGGAGAAAAGTACACAGTATCTGGTAGCT [XGTACX_site2012],6.95
17,AGTGTTTTTTATAAAGTGCAATATAAAAACAAAATG,8.59
18,ATACTATTATATATATGTACATATATATGATGCTCT [XGTACX_site1771],7.22
19,AGAAATGAAATATACACACATACATATATACATATA [CACACA_site4033],7.21
20,TAAAAAAAAACATATACACACAAAAACGTACACATA [CACACA_site1354],7.29
21,TCATTTTATTATTCTACACACTTATCTATAATTATA [CACACA_site34],7.2
22,AAAAAAAGAAAAATTGCACACACTTATAAAAATATA [CACACA_site4014],6.99
23,AAAAAAAAAACACACACATGCACATCATATTATATA [TGCATGCA_site133],7.03

row,Sequence,gcPBM binding intensity (ln)
1,GACAATATTAAAACATGTACATGCATTTTATGAATA [XGTACX_site553],7.05
2,GTTACTGCATACATAACACACATATTCAAAACCCAT [CACACA_site5856],7.13
3,TAAAAATAATTTGCATGTACATAGGTCGATGTATTT [XGTACX_site1357],7.08
4,GTTTGAATATATCAGGTGCATTTATAATTCATATGA,10.5
5,TATTTGATAAATTATACACACACAATATATATAAAA [CACACA_site8625],6.94
6,TTTTTTTTTATAAATACACACGTACGGGTGCATAAC [CACACA_site8444],11.3
7,AAAAAAAAAAAAGATACACACAAAAATGGATATATA [CACACA_site7069],6.77
8,ATTATTAAAAATATGGGTACATATTATTGTTATATA [XGTACX_site1958],6.89
9,AAGGAGCCTATGAACACACACATGTACATATATTAA [CACACA_site4084],7.03
10,AAATGAAAAATAAGGAAAAAAAAAAAAAAAAAAAAA [CACACA_negctrl_site1715],6.88
11,AAAAAATAAGATTGTACACACATAAATTCTTTGTCA [CACACA_site2089],6.85
12,ATAATTATATGATGAGTGCACAATAAAAATATCGTT [GTGCAC_site9920],10.7
13,TCTACAAAATTATCATGTACATATTATTATAATTAT [XGTACX_site6585],7.28
14,ATATATAACGGGCACACACACATTTACGTATGAATA [CACACA_site1833],7.39
15,ATATATATAGAAATATGTACGAAAAAAATATCACAT [XGTACX_site746],7.63
16,ATTATATCATCTAAAACATGCACACATATGTACTCT [TGCATGCA_site949],7.12
17,AAAAGTCTCTTTTTAGTGCACATTTTATTTAAATAT,10.2
18,AAGAAGAAACGGAAAAGTACAAAGAAGAAATAAGTA [XGTACX_site3680],6.85
19,TATATTTTTATGTGTGTGCACAAAATAACAAAATAT [GTGCAC_site9596],9.36
20,AAAAAAAAAAAAAACACACACACACGCACATATACA [CACACA_site7288],7.66
21,TTTTTTTGTTAAAAGGTGCTAATATATATAAGTGCT,9.03
22,TTTCTATATTGGCATACATGCAAGAACGAAAAGATT [TGCATGCA_site117],7.09
23,ATAATTGTTTAAAGGTGTACAATACATATATTTTAA [XGTACX_site3648],6.91

row,Sequence,gcPBM binding intensity (ln)
1,AGATATTTATTGAGTGCATGTTATAAAGGGAAAAAA [TGCATGCA_site88],10.3
2,TAATATATTATAAACACATGCACATTAATAATAACT [TGCATGCA_site708],9.16
3,ATTAATTTTATATATGCACACAAAATATGTTCATAT [CACACA_site9350],7.13
4,TTATGGTGCAACATTATGCACACCGTTAAATAACTA [CACACA_site3846],11.9
5,AAGTATAGTCTTACATATATATATATATATATATAT [GTGCAC_negctrl_site280],9.42
6,AAAAAAAAAAAGTGCACACATAAAAATATGATCTAA [CACACA_site572],11.5
7,ATATGTATAAATATAAATATATATATATATATATAT [CACACA_negctrl_site705],9.63
8,ATGGATTATACGTGCACACATATATACCAATAAATA [CACACA_site4524],10.5
9,AAATATAATAATAATTTAAGAATCTAATATTTTATA [CACACA_negctrl_site831],6.59
10,AAAAAAAAAATTTTCGTGCACATAAGAAAATTTAAA [GTGCAC_site9788],9.36
11,TAAAAAATTAATAAAGTGCATAAATATTACAATATT,8.14
12,TATATATATATATTCACACATAAATATATGCACCCA [CACACA_site4263],11.6
13,TTTTTTTTTTTTTTTGTGCACAATTATTTCAATTTT [GTGCAC_site9884],8.88
14,AATCATTTATTGATGGTGCAATATACCATCTAATGA [GTGCAC_site9440],9.44
15,TACAGATACGGACACACACACACACCCAGACAAAAA [CACACA_site4432],7.54
16,GCTTTAATCTGAAAGTGTACAGATAATATATTTATA [XGTACX_site2462],7.15
17,CTTGGGAAGTATTCAGTGCAAAATATAAGCAGGTCA [GTGCAC_site9758],7.75
18,AAAAAAAAAAAAGAAACACACACATTTGTATATAAT [CACACA_site8648],6.93
19,GACAATTATATGTAGGTGCATATACAAATTTTTTAA,10.9
20,ATATATTTTTGTAGTGTGCACGTTTATATGGTGAAA,10.3
21,TATATATTTATTAAATGTACATAACAAAAATGGTAT [XGTACX_site3577],7.41
22,ATATATATATAATAAGTGCAAAAAAAAGAAAAAAAT,8.48
23,TTTTATGCATGTGAAGTGCAAAATAAAAAATAAAAT [GTGCAC_site9612],10.2
